# Measured values reported in PubChem BioAssay (NCATS).
# Records with an inconclusive call do not appear. Entries that show only a call come without a potency. Active and inactive are the calls of the source. Calls come from the whole dose curve; as a rule, active = well fitted curve in the direction sought with a large enough effect; inconclusive = small, poorly fitted or top-dose-only effect, or another doubt; inactive = no such curve, though single readings can be large; an effect the other way counts as inactive or inconclusive.
# Assays:
# [1] = Quantitative High-Throughput drug screen in 47 multiple myeloma cell lines against the NCATS MIPE library collection: EJM_DSMZ cell viability assay (AID 1918926; note: nearly all actives have a fitted effect of over 30% in size)
# In short: (§1)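 Primary qHTS used for cherry-picking: cells at 500/well, library compounds for 48 h (37C, 5% CO2), luminescent ATP assay.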
# [2] = Quantitative High-Throughput drug screen in 47 multiple myeloma cell lines against the NCATS MIPE library collection: ARP1_JJKsccF8 cell viability assay (AID 1918928; note: nearly all actives have a fitted effect of over 40% in size)
# In short: (§2)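 500 cells/well; MIPE 4.0 library pinned in; 48 h, 37 °C, 5% CO2; CellTiter-Glo ATP luminescence. Controls: DMSO = 100% viability, medium only = 0%.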
# [3] = Quantitative High-Throughput drug screen in 47 multiple myeloma cell lines against the NCATS MIPE library collection: KHM11_PLB cell viability assay (AID 1918962); note: nearly all actives have a fitted effect of over 35% in size
# In short: (§3)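 Approved and investigational drugs from MIPE 4.0 were added by pin tool to 500 cells per well. After 48 hours at 37C, ATP-based CellTiter-Glo luminescence indicated remaining viability.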
# [4] = Quantitative High-Throughput drug screen in 47 multiple myeloma cell lines against the NCATS MIPE library collection: JIM3_ECACC cell viability assay (AID 1918963; note: nearly all actives have a fitted effect of over 35% in size)
# In short: as §3
# [5] = Quantitative High-Throughput drug screen in 47 multiple myeloma cell lines against the NCATS MIPE library collection: INA6_PLB cell viability assay (AID 1918965; note: nearly all actives have a fitted effect of over 55% in size)
# In short: (§4)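 Inhibition of cell viability is measured here. Each line was plated at 500 cells per well, treated with MIPE 4.0 drugs, kept 48 hours at 37C, then assayed for ATP content by CellTiter-Glo luminescence.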
# [6] = Quantitative High-Throughput drug screen in 47 multiple myeloma cell lines against the NCATS MIPE library collection: H1112_PLB cell viability assay (AID 1918967; note: nearly all actives have a fitted effect of over 30% in size)
# In short: as §1
# [7] = Quantitative High-Throughput drug screen in 47 multiple myeloma cell lines against the NCATS MIPE library collection: Karpas25_ECACC cell viability assay (AID 1918968; note: nearly all actives have a fitted effect of over 35% in size)
# In short: as §1
# [8] = Quantitative High-Throughput drug screen in 47 multiple myeloma cell lines against the NCATS MIPE library collection: KMS26_JCRB cell viability assay (AID 1918975); note: nearly all actives have a fitted effect of over 45% in size
# In short: (§5)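 Relative luminescence from CellTiter-Glo served as the viability signal, referenced to DMSO-treated (100%) and cell-free medium (0%) controls. Treatment lasted 48 hours at 37C with 500 cells per well.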
# [9] = Quantitative High-Throughput drug screen in 47 multiple myeloma cell lines against the NCATS MIPE library collection: KMS12BM_JCRB cell viability assay (AID 1918971); note: nearly all actives have a fitted effect of over 35% in size
# In short: as §5
# [10] = Quantitative High-Throughput drug screen in 47 multiple myeloma cell lines against the NCATS MIPE library collection: KMS21BM_JCRB cell viability assay (AID 1918974); conditions: ATP luminescence, 48 h; viability: at 45.8 µM (top of the series)
# In short: as §1
# [11] = Quantitative High-Throughput drug screen in 47 multiple myeloma cell lines against the NCATS MIPE library collection: Karpas620_DSMZ cell viability assay (AID 1918959); note: nearly all actives have a fitted effect of over 30% in size
# In short: as §3
# [12] = Quantitative High-Throughput drug screen in 47 multiple myeloma cell lines against the NCATS MIPE library collection: KMM1_JCRB cell viability assay (AID 1918960); note: nearly all actives have a fitted effect of over 30% in size
# In short: as §2
# [13] = Quantitative High-Throughput drug screen in 47 multiple myeloma cell lines against the NCATS MIPE library collection: KMS27_JCRB cell viability assay (AID 1918970); note: nearly all actives have a fitted effect of over 30% in size
# In short: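 CellTiter-Glo luminescence after 48 h drug exposure at 37 °C; 500 cells/well, 1536-well format, pin-tool compound addition; DMSO = 100%, media-only = 0% viability.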
# [14] = Quantitative High-Throughput drug screen in 47 multiple myeloma cell lines against the NCATS MIPE library collection: KMS12PE_JCRB cell viability assay (AID 1918972); note: nearly all actives have a fitted effect of over 30% in size
# In short: as §4
# [15] = Quantitative High-Throughput drug screen in 47 multiple myeloma cell lines against the NCATS MIPE library collection: AMO1_DSMZ cell viability assay (AID 1918927; note: nearly all actives have a fitted effect of over 30% in size)
# In short: as §1
# [16] = Quantitative High-Throughput drug screen in 47 multiple myeloma cell lines against the NCATS MIPE library collection: Karpas417_ECACC cell viability assay (AID 1918961); conditions: Karpas417 myeloma viability, CellTiter-Glo ATP luminescence, 48 h; viability (% of DMSO): at 45.8 µM (top of the series)
# In short: as §4
# [17] = Quantitative High-Throughput drug screen in 47 multiple myeloma cell lines against the NCATS MIPE library collection: JIM1_ECACC cell viability assay (AID 1918964)
# In short: as §1
# [18] = Quantitative High-Throughput drug screen in 47 multiple myeloma cell lines against the NCATS MIPE library collection: JJN3_DSMZ cell viability assay (AID 1918966; note: nearly all actives have a fitted effect of over 50% in size)
# In short: as §1
# [19] = Quantitative High-Throughput drug screen in 47 multiple myeloma cell lines against the NCATS MIPE library collection: KMS20_JCRB cell viability assay (AID 1918973); note: nearly all actives have a fitted effect of over 45% in size
# In short: as §1
# [20] = Quantitative High-Throughput drug screen in 47 multiple myeloma cell lines against the NCATS MIPE library collection: ARD_JJKsccE7 cell viability assay (AID 1918929)
# In short: as §1
# Potency is the fitted concentration of half-maximal effect.
structure (smiles),measurement,setting,value
CN1CCCC(n2nc(Cc3ccc(Cl)cc3)c3ccccc3c2=O)CC1 (stereo not given),Potency,[1],1.05 µM (active)
same,Potency,[2],6.62 µM (active)
same,Potency,[3],6.62 µM (active)
same,Potency,[4],14.8 µM (active)
same,Potency,[5],1.32 µM (active)
same,Potency,[6],1.87 µM (active)
same,Potency,[7],1.32 µM (active)
same,Potency,[8],3.72 µM (active)
NC(N)=NC(N)=NCCc1ccccc1,Potency,[1],4.69 µM (active)
same,Potency,[2],14.8 µM (active)
same,Potency,[3],16.6 µM (active)
same,Potency,[4],4.69 µM (active)
same,Potency,[5],20.9 µM (active)
same,Potency,[7],5.26 µM (active)
same,Potency,[9],10.5 µM (active)
same,Potency,[10],3.32 µM (active)
CCOc1cc(N)c(Cl)cc1C(=O)NCC1CN(Cc2ccc(F)cc2)CCO1 (stereo not given),Potency,[1],inactive
same,Potency,[2],inactive
same,Potency,[11],inactive
same,Potency,[12],inactive
same,Potency,[4],inactive
same,Potency,[6],inactive
same,Potency,[7],inactive
same,Potency,[13],inactive
same,Potency,[14],inactive
C[C@@H]1C[C@H]2[C@@H]3CCC4=CC(=O)C=C[C@]4(C)[C@@]3(Cl)[C@@H](O)C[C@]2(C)[C@@]1(OC(=O)c1ccco1)C(=O)CCl,Potency,[1],4.69 µM (active)
same,Potency,[15],1.48 µM (active)
same,Potency,[11],16.6 µM (active)
same,Potency,[16],8.33 µM (active)
same,Potency,[3],9.35 µM (active)
same,Potency,[4],9.35 µM (active)
same,Potency,[17],7.43 µM (active)
same,Potency,[5],2.96 µM (active)
same,Potency,[18],2.35 µM (active)
same,Potency,[6],5.26 µM (active)
same,Potency,[13],10.5 µM (active)
same,Potency,[9],18.7 µM (active)
same,Potency,[14],4.69 µM (active)
same,Potency,[19],7.43 µM (active)
same,Potency,[8],14.8 µM (active)
C[C@@H](CN1CC(=O)NC(=O)C1)N1CC(=O)NC(=O)C1,Potency,[1],inactive
same,Potency,[12],inactive
same,Potency,[16],0.0526 µM (active)
same,Potency,[4],inactive
same,Potency,[17],inactive
same,Potency,[5],10.5 µM (active)
same,Potency,[6],16.6 µM (active)
same,Potency,[7],9.35 µM (active)
same,Potency,[13],3.72 µM (active)
same,Potency,[14],1.66 µM (active)
same,Potency,[8],inactive
NC(=O)c1ccc2[nH]ccc2c1,Potency,[2],inactive
same,Potency,[11],inactive
same,Potency,[16],inactive
same,Potency,[4],inactive
same,Potency,[17],inactive
same,Potency,[5],inactive
same,Potency,[6],inactive
same,Potency,[7],inactive
same,Potency,[14],inactive
same,Potency,[8],inactive
COc1nc(N)nc2c1ncn2[C@@H]1O[C@H](CO)[C@@H](O)[C@@H]1O,Potency,[15],inactive
same,Potency,[2],inactive
same,Potency,[11],inactive
same,Potency,[12],inactive
same,Potency,[16],inactive
same,Potency,[4],inactive
same,Potency,[17],inactive
same,Potency,[18],13.2 µM (active)
same,Potency,[6],inactive
same,Potency,[7],inactive
same,Potency,[9],inactive
same,Potency,[14],inactive
same,Potency,[8],inactive
Nc1nc(=S)c2[nH]cnc2[nH]1,Potency,[2],1.32 µM (active)
same,Potency,[20],inactive
same,Potency,[11],inactive
same,Potency,[12],inactive
same,Potency,[16],inactive
same,Potency,[3],4.18 µM (active)
same,Potency,[4],9.35 µM (active)
same,Potency,[5],0.469 µM (active)
same,Potency,[6],14.8 µM (active)
same,Potency,[7],1.48 µM (active)
same,Potency,[13],inactive
same,Potency,[19],1.32 µM (active)
same,Potency,[8],6.62 µM (active)
CCC(=O)O[C@]1(C(=O)CCl)[C@@H](C)C[C@H]2[C@@H]3CCC4=CC(=O)C=C[C@]4(C)[C@@]3(F)[C@@H](O)C[C@@]21C,Potency,[1],inactive
same,Potency,[3],inactive
same,Potency,[4],inactive
same,Potency,[6],inactive
same,Potency,[9],14.8 µM (active)
same,Potency,[14],16.6 µM (active)
same,Potency,[10],inactive
same,Potency,[8],inactive
CCOC(=O)c1ccc(C#Cc2ccc3c(c2)C(C)(C)CCS3)nc1,Potency,[15],inactive
same,Potency,[20],inactive
same,Potency,[11],inactive
same,Potency,[12],inactive
same,viability (% of DMSO),[16],132% (active)
same,Potency,[4],18.7 µM (active)
same,Potency,[5],inactive
same,Potency,[6],20.9 µM (active)
same,Potency,[13],inactive
same,Potency,[14],11.8 µM (active)
same,Potency,[8],inactive
O=S(=O)(c1cccc2cnccc12)N1CCCNCC1,Potency,[20],inactive
same,Potency,[12],inactive
same,Potency,[6],16.6 µM (active)
same,Potency,[14],inactive
CC(C)OC(=O)OCOP(=O)(CO[C@H](C)Cn1cnc2c(N)ncnc21)OCOC(=O)OC(C)C,Potency,[15],20.9 µM (active)
same,Potency,[20],23.5 µM (active)
same,Potency,[12],20.9 µM (active)
same,Potency,[4],16.6 µM (active)
same,Potency,[7],14.8 µM (active)
same,Potency,[14],29.6 µM (active)
CCOC(=O)[C@H](CCc1ccccc1)N[C@H]1CS[C@H](c2cccs2)CN(CC(=O)O)C1=O,Potency,[15],1.32 µM (active)
same,Potency,[2],11.8 µM (active)
same,Potency,[20],1.66 µM (active)
same,Potency,[11],4.69 µM (active)
same,Potency,[12],1.05 µM (active)
same,Potency,[16],0.264 µM (active)
same,Potency,[4],inactive
same,Potency,[17],1.32 µM (active)
same,Potency,[5],2.96 µM (active)
same,Potency,[18],16.6 µM (active)
same,Potency,[6],13.2 µM (active)
same,Potency,[7],5.9 µM (active)
same,Potency,[13],0.296 µM (active)
same,Potency,[9],23.5 µM (active)
same,Potency,[14],1.66 µM (active)
same,Potency,[10],0.132 µM (active)
same,Potency,[8],18.7 µM (active)
CCC(=O)O[C@]1(C(=O)SCF)[C@H](C)C[C@H]2[C@@H]3C[C@H](F)C4=CC(=O)C=C[C@]4(C)[C@@]3(F)[C@@H](O)C[C@@]21C,Potency,[15],inactive
same,Potency,[2],inactive
same,Potency,[20],inactive
same,Potency,[11],inactive
same,Potency,[12],inactive
same,Potency,[16],inactive
same,Potency,[4],inactive
same,Potency,[17],inactive
same,Potency,[6],20.9 µM (active)
same,Potency,[14],inactive
same,Potency,[8],inactive
CN(CCOc1ccc(CC2SC(=O)NC2=O)cc1)c1ccccn1 (stereo not given),Potency,[15],inactive
same,Potency,[11],0.0019 µM (active)
same,Potency,[12],inactive
same,Potency,[3],inactive
same,Potency,[4],inactive
same,Potency,[5],inactive
same,Potency,[6],inactive
same,Potency,[7],inactive
same,Potency,[13],inactive
same,Potency,[14],inactive
CC1=NN(c2ccccc2)C(=O)C1,Potency,[2],inactive
same,Potency,[20],inactive
same,Potency,[11],inactive
same,Potency,[12],inactive
same,Potency,[4],inactive
same,Potency,[17],inactive
same,Potency,[5],13.2 µM (active)
same,Potency,[6],inactive
same,Potency,[13],inactive
same,Potency,[14],inactive
same,Potency,[8],inactive
